# Where a chain is given by its changes, count along the chain named. Whole data set: some 16,000 sequences, median “ka relative to ugcaugu” near 0.0091, cut for the highest 2% near 0.032. This is one part of a sample in which the highest values are shown more often than they occur.
# B1: UCGCAGG (DNA:RNA)
# RNA: GGGAGACCGGAAUUCAGAUUGUCCUCGCAGGUUAAAUCCCGUCGUAGCCACCA
# DNA 1: CAATCTGAATTCCGGTCTCCC
# DNA 2: TGGTGGCTACGACGGGATT
# B2: UACAUAC (DNA:RNA)
# RNA: B1 RNA with C26A, G27C, C28A, A29U, G30A, G31C
# DNA 1: CAATCTGAATTCCGGTCTCCC
# DNA 2: TGGTGGCTACGACGGGATT
# B3: GGUAUUA (DNA:RNA)
# RNA: GGGAGACCGGAAUUCAGAUUGUCCGGUAUUAUUAAAUCCCGUCGUAGCCACCA
# DNA 1: CAATCTGAATTCCGGTCTCCC
# DNA 2: TGGTGGCTACGACGGGATT
# B4: GGUAAUG (DNA:RNA)
# RNA: B3 RNA with U29A, A31G
# DNA 1: CAATCTGAATTCCGGTCTCCC
# DNA 2: TGGTGGCTACGACGGGATT
# B5: UUAGUUG (DNA:RNA)
# RNA: B3 RNA with G25U, G26U, U27A, A28G, A31G
# DNA 1: CAATCTGAATTCCGGTCTCCC
# DNA 2: TGGTGGCTACGACGGGATT
# B6: AUGCCAC (DNA:RNA)
# RNA: B1 RNA with U25A, C26U, A29C, G30A, G31C
# DNA 1: CAATCTGAATTCCGGTCTCCC
# DNA 2: TGGTGGCTACGACGGGATT
# B7: GUUACCC (DNA:RNA)
# RNA: B3 RNA with G26U, U29C, U30C, A31C
# DNA 1: CAATCTGAATTCCGGTCTCCC
# DNA 2: TGGTGGCTACGACGGGATT
# B8: CCCUGGG (DNA:RNA)
# RNA: B1 RNA with U25C, G27C, C28U, A29G
# DNA 1: CAATCTGAATTCCGGTCTCCC
# DNA 2: TGGTGGCTACGACGGGATT
# B9: UGGGGCG (DNA:RNA)
# RNA: B1 RNA with C26G, C28G, A29G, G30C
# DNA 1: CAATCTGAATTCCGGTCTCCC
# DNA 2: TGGTGGCTACGACGGGATT
# B10: UGGGUGA (DNA:RNA)
# RNA: B3 RNA with G25U, U27G, A28G, U30G
# DNA 1: CAATCTGAATTCCGGTCTCCC
# DNA 2: TGGTGGCTACGACGGGATT
# B11: UGGGUGC (DNA:RNA)
# RNA: B1 RNA with C26G, C28G, A29U, G31C
# DNA 1: CAATCTGAATTCCGGTCTCCC
# DNA 2: TGGTGGCTACGACGGGATT
# B12: CCUGGUG (DNA:RNA)
# RNA: B3 RNA with G25C, G26C, A28G, U29G, A31G
# DNA 1: CAATCTGAATTCCGGTCTCCC
# DNA 2: TGGTGGCTACGACGGGATT
# B13: UGGGCGU (DNA:RNA)
# RNA: B1 RNA with C26G, C28G, A29C, G31U
# DNA 1: CAATCTGAATTCCGGTCTCCC
# DNA 2: TGGTGGCTACGACGGGATT
# B14: CUGGGUG (DNA:RNA)
# RNA: B1 RNA with U25C, C26U, C28G, A29G, G30U
# DNA 1: CAATCTGAATTCCGGTCTCCC
# DNA 2: TGGTGGCTACGACGGGATT
# B15: UGGUGCU (DNA:RNA)
# RNA: B1 RNA with C26G, C28U, A29G, G30C, G31U
# DNA 1: CAATCTGAATTCCGGTCTCCC
# DNA 2: TGGTGGCTACGACGGGATT
# B16: UGGCGUU (DNA:RNA)
# RNA: B1 RNA with C26G, A29G, G30U, G31U
# DNA 1: CAATCTGAATTCCGGTCTCCC
# DNA 2: TGGTGGCTACGACGGGATT
# B17: CUAAUAC (DNA:RNA)
# RNA: B3 RNA with G25C, G26U, U27A, U30A, A31C
# DNA 1: CAATCTGAATTCCGGTCTCCC
# DNA 2: TGGTGGCTACGACGGGATT
# B18: UUAAUCA (DNA:RNA)
# RNA: B3 RNA with G25U, G26U, U27A, U30C
# DNA 1: CAATCTGAATTCCGGTCTCCC
# DNA 2: TGGTGGCTACGACGGGATT
# B19: UUUGCUU (DNA:RNA)
# RNA: B3 RNA with G25U, G26U, A28G, U29C, A31U
# DNA 1: CAATCTGAATTCCGGTCTCCC
# DNA 2: TGGTGGCTACGACGGGATT
# B20: CCAAUGG (DNA:RNA)
# RNA: B1 RNA with U25C, G27A, C28A, A29U
# DNA 1: CAATCTGAATTCCGGTCTCCC
# DNA 2: TGGTGGCTACGACGGGATT
# Molecular target: T1, RBFOX1 RRM (Homo sapiens, UniProt Q9NWB1 109-208)
# T1 sequence: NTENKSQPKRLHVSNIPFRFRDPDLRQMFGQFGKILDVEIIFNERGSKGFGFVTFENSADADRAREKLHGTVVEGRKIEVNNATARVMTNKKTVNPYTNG
# Assay: EMSA; HiTS-Eq, 1 nM pool, 10 min; buffer printed only for the single-RNA assays: 10 mM Tris pH 7.5, 150 mM NaCl, 3.4 mM EDTA, 0.001% NP-40, 30 C
# Settings: tags: His6 N-terminal (pET28a); label: 5' 32P
# Outline: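 Purified wild-type or mutant RbFox RRM at increasing concentrations was equilibrated with 1 nM of 5′-radiolabelled RNA carrying 7 randomized nucleotides for 10 min in 50 µL. Unbound RNA was separated by 8% native PAGE and sequenced. Relative association constants came from read-count changes of each RNA species compared with the control reaction, normalised to the cognate motif.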
row,Binder,binding signal
1,B1,0.0168 KA relative to UGCAUGU
2,B2,0.00108 KA relative to UGCAUGU
3,B3,0.00455 KA relative to UGCAUGU
4,B4,0.0152 KA relative to UGCAUGU
5,B5,0.0187 KA relative to UGCAUGU
6,B6,0.0065 KA relative to UGCAUGU
7,B7,0.0047 KA relative to UGCAUGU
8,B8,0.00714 KA relative to UGCAUGU
9,B9,0.0294 KA relative to UGCAUGU
10,B10,0.0273 KA relative to UGCAUGU
11,B11,0.0429 KA relative to UGCAUGU
12,B12,0.0199 KA relative to UGCAUGU
13,B13,0.0388 KA relative to UGCAUGU
14,B14,0.0408 KA relative to UGCAUGU
15,B15,0.0292 KA relative to UGCAUGU
16,B16,0.0221 KA relative to UGCAUGU
17,B17,0.00176 KA relative to UGCAUGU
18,B18,0.00562 KA relative to UGCAUGU
19,B19,0.0228 KA relative to UGCAUGU
20,B20,0.00975 KA relative to UGCAUGU

# Source: paper PMC9911399, “Two distinct binding modes provide the RNA-binding protein RbFox with extraordinary sequence specificity”
